# Laboratory results: the supplement of paper PMC8728848
# Only a selection was taken, and the strongest signals are over-represented in it overall.
# B1: PP2A1 (Arabidopsis thaliana) (protein)
# chain: MFRNQDSKYLIPVQKEAPPVTTLPMKASTVKSPHNCEAILRDADPPISLSSVNLSEQLRSGVFLKPKKQIKYWVDERNSNCFMLFAKNLSITWSDDVNYWTWFTEKESPNENVEAVGLKNVCWLDITGKFDTRNLTPGIVYEVVFKVKLEDPAYGWDTPVNLKLVLPNGKEKPQEKKVSLRELPRYKWVDVRVGEFVPEKSAAGEITFSMYEHAAGVWKKGLSLKGVAIRPKQHHHHHH
# How the values were obtained:
# Experiment in all cases: glycan array binding signal (z-score within array); higher = stronger binding
# Settings in all cases: glycan notation: IUPAC condensed, linker removed
# Fuc(a1-2)Gal(b1-3)GlcNAc = target: Fuc(a1-2)Gal(b1-3)GlcNAc
# Outline: (§1)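 Glycan array data were curated from 3228 arrays in the Consortium for Functional Glycomics database and kept only where the protein sequence was available. Glycan names were converted to IUPAC-condensed notation, and columns mapping to the same glycan were averaged. The binding signal is a within-array Z-score, averaged across arrays of the same protein sequence at different concentrations or buffers and across linkers. Negative Z-scores can be read as non-binding.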
# [1] = target: Fuc(a1-2)Gal(b1-4)GlcNAc(b1-3)Gal(b1-4)GlcNAc
# Outline: as §1
# [2] = target: Fuc(a1-2)[Gal(a1-3)]Gal(b1-4)Glc
# Outline: as §1
# [3] = target: Fuc(a1-2)[GalNAc(a1-3)]Gal(b1-4)GlcNAc(b1-3)Gal(b1-4)GlcNAc
# Outline: as §1
# [4] = target: Fuc(a1-2)[GalNAc(a1-4)]Gal(b1-4)GlcNAc
# Outline: as §1
# Gal(a1-2)Gal = target: Gal(a1-2)Gal
# Outline: as §1
# [5] = target: Gal(a1-3)Gal(b1-4)[Fuc(a1-3)]GlcNAc(b1-2)Man(a1-3)[Gal(a1-3)Gal(b1-4)[Fuc(a1-3)]GlcNAc(b1-2)Man(a1-6)]Man(b1-4)GlcNAc(b1-4)GlcNAc
# Outline: as §1
# [6] = target: Gal(b1-3)[Fuc(a1-4)]GlcNAc(b1-2)Man(a1-3)[Gal(b1-3)[Fuc(a1-4)]GlcNAc(b1-2)Man(a1-6)]Man(b1-4)GlcNAc(b1-4)[Fuc(a1-6)]GlcNAc
# Outline: as §1
# [7] = target: Gal(b1-4)GalNAc(a1-3)[Fuc(a1-2)]Gal(b1-4)GlcNAc
# Outline: as §1
# Gal(b1-4)Glc6S = target: Gal(b1-4)Glc6S
# Outline: as §1
# [8] = target: Gal(b1-4)GlcNAc(b1-2)Man(a1-3)[Man(a1-6)]Man(b1-4)GlcNAc(b1-4)GlcNAc
# Outline: as §1
# [9] = target: Gal(b1-4)GlcNAc(b1-2)Man(a1-6)Man(b1-4)GlcNAc(b1-4)GlcNAc
# Outline: as §1
# [10] = target: Gal(b1-4)GlcNAc(b1-3)Gal(b1-4)GlcNAc(b1-3)Gal(b1-4)GlcNAc
# Outline: as §1
# [11] = target: Gal(b1-4)GlcNAc(b1-6)Gal(b1-4)GlcNAc(b1-6)GalNAc
# Outline: as §1
# Gal3S(b1-4)Glc6S = target: Gal3S(b1-4)Glc6S
# Outline: as §1
# Gal3S(b1-4)GlcNAc6S = target: Gal3S(b1-4)GlcNAc6S
# Outline: as §1
# GalNAc(a1-3)GalNAc = target: GalNAc(a1-3)GalNAc
# Outline: as §1
# GalNAc(b1-3)Gal = target: GalNAc(b1-3)Gal
# Outline: as §1
# GalNAc(b1-3)GalNAc = target: GalNAc(b1-3)GalNAc
# Outline: as §1
# [12] = target: GlcNAc(b1-3)Gal(b1-4)GlcNAc(b1-3)Gal(b1-4)GlcNAc
# Outline: as §1
# [13] = target: GlcNAc(b1-4)GlcNAc(b1-4)GlcNAc
# Outline: as §1
# [14] = target: Man(a1-2)Man(a1-2)Man(a1-6)[Man(a1-3)]Man
# Outline: as §1
# [15] = target: Man(a1-2)Man(a1-3)[Man(a1-2)Man(a1-6)]Man
# Outline: as §1
# [16] = target: Man(a1-2)Man(a1-3)[Man(a1-6)]Man(a1-6)[Man(a1-2)Man(a1-3)]Man(b1-4)GlcNAc(b1-4)GlcNAc
# Outline: as §1
# [17] = target: Man(a1-2)Man(a1-6)[Man(a1-3)]Man(a1-6)[Man(a1-2)Man(a1-2)Man(a1-3)]Man(b1-4)GlcNAc(b1-4)GlcNAc
# Outline: as §1
# [18] = target: Man(a1-3)[Man(a1-6)]Man(a1-6)[Man(a1-2)Man(a1-3)]Man(b1-4)GlcNAc(b1-4)GlcNAc
# Outline: as §1
# [19] = target: Man(a1-3)[Man(a1-6)]Man(a1-6)[Man(a1-3)]Man(b1-4)GlcNAc(b1-4)GlcNAc
# Outline: as §1
# [20] = target: Man(a1-3)[Man(a1-6)]Man(b1-4)GlcNAc(b1-4)GlcNAc
# Outline: as §1
# [21] = target: Neu5Ac(a2-3)Gal(b1-3)[Fuc(a1-4)]GlcNAc(b1-3)Gal(b1-3)[Fuc(a1-4)]GlcNAc
# Outline: as §1
# [22] = target: Neu5Ac(a2-3)Gal(b1-3)[Neu5Ac(a2-6)]GalNAc
# Outline: as §1
# [23] = target: Neu5Ac(a2-3)Gal(b1-4)[Fuc(a1-3)]GlcNAc(b1-6)[Gal(b1-3)]GalNAc
# Outline: as §1
# [24] = target: Neu5Ac(a2-3)Gal(b1-4)[Fuc(a1-3)]GlcNAc(b1-6)[Neu5Ac(a2-3)Gal(b1-3)]GalNAc
# Outline: as §1
# [25] = target: Neu5Ac(a2-3)Gal6S(b1-4)GlcNAc
# Outline: as §1
# [26] = target: Neu5Ac(a2-8)Neu5Ac(a2-3)[GalNAc(b1-4)]Gal(b1-4)Glc
# Outline: as §1
# [27] = target: Neu5Ac(a2-8)Neu5Ac(a2-8)Neu5Ac(a2-3)Gal(b1-4)Glc
# Outline: as §1
binder,measurement,setting,value
B1,glycan array binding signal (z-score),Fuc(a1-2)Gal(b1-3)GlcNAc,-0.319
same,glycan array binding signal (z-score),[1],-0.347
same,glycan array binding signal (z-score),[2],-0.572
same,glycan array binding signal (z-score),[3],-0.018
same,glycan array binding signal (z-score),[4],-0.398
same,glycan array binding signal (z-score),Gal(a1-2)Gal,-0.291
same,glycan array binding signal (z-score),[5],-0.011
same,glycan array binding signal (z-score),[6],1.34
same,glycan array binding signal (z-score),[7],-0.498
same,glycan array binding signal (z-score),Gal(b1-4)Glc6S,0.116
same,glycan array binding signal (z-score),[8],2.93
same,glycan array binding signal (z-score),[9],0.362
same,glycan array binding signal (z-score),[10],-0.223
same,glycan array binding signal (z-score),[11],0.051
same,glycan array binding signal (z-score),Gal3S(b1-4)Glc6S,0.405
same,glycan array binding signal (z-score),Gal3S(b1-4)GlcNAc6S,0.165
same,glycan array binding signal (z-score),GalNAc(a1-3)GalNAc,-0.698
same,glycan array binding signal (z-score),GalNAc(b1-3)Gal,-0.293
same,glycan array binding signal (z-score),GalNAc(b1-3)GalNAc,-0.497
same,glycan array binding signal (z-score),[12],-0.708
same,glycan array binding signal (z-score),[13],2.52
same,glycan array binding signal (z-score),[14],0.03
same,glycan array binding signal (z-score),[15],0.174
same,glycan array binding signal (z-score),[16],3.07
same,glycan array binding signal (z-score),[17],2.69
same,glycan array binding signal (z-score),[18],2.97
same,glycan array binding signal (z-score),[19],3.55
same,glycan array binding signal (z-score),[20],2.85
same,glycan array binding signal (z-score),[21],0.594
same,glycan array binding signal (z-score),[22],0.432
same,glycan array binding signal (z-score),[23],-0.268
same,glycan array binding signal (z-score),[24],-0.091
same,glycan array binding signal (z-score),[25],0.07
same,glycan array binding signal (z-score),[26],0.265
same,glycan array binding signal (z-score),[27],0.006
